According to PubChem BioAssay (NCATS):
Results filed as inconclusive are left out. The source made the active and inactive calls. Unless noted, calls follow the shape of the dose curve; as a rule, active = well fitted curve in the direction sought with a large enough effect; inconclusive = small, poorly fitted or top-dose-only effect, or another doubt; inactive = no such curve, though single readings can be large; an effect the other way counts as inactive or inconclusive.

Tests used:
[1] = qHTS to identify inhibitors of the type 1 interferon - major histocompatibility complex class I in skeletal muscle: primary screen against the NCATS Mechanism Interrogation Plate v5.0 (MIPE) Libary (AID 1347411);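 also: plate controls were vehicle for no effect and reference inhibitor for full effect; nearly all actives have a fitted effect of over 65% in size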
Outline: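 Seed engineered human myoblasts (HLA-B HiBit) in medium without dexamethasone containing 4 ng/ml IFN-beta; after 1 hr add compound titrations (top 46 uM final). Incubate 24 hrs at 37 C, lyse 10 min with HiBiT reagent, read luminescence.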

[2] = Primary qHTS for inhibitors of nuclear receptor binding SET domain protein 2 (NSD2) in an isogenic RCH-ACV NSD2 p.E1099K mutant (9B) (AID 1645876); also: nearly all actives have a fitted effect of over 70% in size; also: potency is read from the fitted curve at half-maximal effect
[3] = Primary qHTS for inhibitors of nuclear receptor binding SET domain protein 2 (NSD2) in an RCH-ACV wild type WT cells (2C) (AID 1645877); also: nearly all actives have a fitted effect of over 70% in size; also: potency is read from the fitted curve at half-maximal effect
[4] = biological target: Glutathione peroxidase 1 (Homo sapiens) (UniProt P07203); assay: Primary qHTS Assay for Inhibitors of Recombinant Selenoprotein Glutathione Peroxidase 1 (GPX1) (AID 1845191); also: nearly all actives have a fitted effect of over 65% in size
Sequence of Glutathione peroxidase 1 (Homo sapiens) (P07203 whole entry, looked up): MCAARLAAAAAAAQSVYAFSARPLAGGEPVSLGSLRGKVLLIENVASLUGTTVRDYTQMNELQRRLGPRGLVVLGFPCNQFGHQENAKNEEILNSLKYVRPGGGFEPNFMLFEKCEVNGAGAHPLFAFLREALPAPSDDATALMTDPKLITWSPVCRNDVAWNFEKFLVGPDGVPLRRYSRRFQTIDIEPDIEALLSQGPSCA
Outline: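 NADPH consumption tracked by fluorescence at 340/450 nm between t=0 and t=15 min, room temperature. Final mix: 10 nM GPX1, 100 nM glutathione reductase, 1 mM GSH, 0.5 mM NADPH, 0.5 mM cumene hydroperoxide, 0.01% BSA; 30 min compound–enzyme preincubation.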

[5] = biological target: Phospholipid hydroperoxide glutathione peroxidase GPX4 (Homo sapiens) (UniProt P36969); assay: Primary qHTS Assay for Inhibitors of Recombinant Selenoprotein Glutathione Peroxidase 4 (GPX4) (AID 1845192); settings: outcome: dose series up to 50 µM unless noted; also: nearly all actives have a fitted effect of over 65% in size
Sequence of Phospholipid hydroperoxide glutathione peroxidase GPX4 (Homo sapiens) (P36969 whole entry, looked up): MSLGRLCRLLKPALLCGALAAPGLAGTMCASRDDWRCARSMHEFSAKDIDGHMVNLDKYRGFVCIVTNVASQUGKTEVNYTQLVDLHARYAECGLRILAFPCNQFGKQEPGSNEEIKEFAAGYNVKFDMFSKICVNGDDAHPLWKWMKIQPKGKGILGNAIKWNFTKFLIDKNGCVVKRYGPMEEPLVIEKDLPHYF
Outline: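 NADPH consumption followed by fluorescence at 340/450 nm, t=0 and after 15 min at room temperature. Reaction started with cumene hydroperoxide (0.5 mM final) after 30 min compound–GPX4 preincubation; final 200 nM GPX4, 100 nM GR, 1 mM GSH, 0.5 mM NADPH.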

[6] = qHTS drug screen for cell cycle checkpoint inhibitors in PARPi-resistant BRCA-mutant ovarian cancer cell lines. (AID 1963452; calls by dose curve); settings: PEO1/OlaR viability, CellTiter-Glo luminescence, 96 h, stronger effect = lower value
Outline: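 PEO1, PEO4 and PEO1/OlaR ovarian cancer cells, 600 per well, exposed 96 h at 37C to a dilution series. Viability read by CellTiter-Glo luminescence, normalized to DMSO and empty wells; activity summarized as Z-AUC.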

[7] = measured here: PEO1 parental Z-AUC

For `COc1cc2c(cc1OC)CN(CCc1ccc(-n3nnc(-c4cc(OC)c(OC)cc4NC(=O)c4cc(=O)c5ccccc5o4)n3)cc1)CC2`, which activity change, negative = inhibition [1] is on record?
The activity change, negative = inhibition was -5.16% [at 0.314 µM] (inactive).

What about the outcome [2] of the same molecule?
Its outcome is “inactive [at 0.588 µM]”.

What about the outcome [3] of the same molecule?
The outcome was “inactive [at 0.588 µM]”.

And the outcome [4]?
Its outcome is “inactive [at 0.4 µM]”.

And the outcome [5]?
The outcome was “inactive [at 0.409 µM]”.

What about the Z-AUC [6] of the same molecule?
Its Z-AUC is 2.8 (inactive).

And the Z-AUC [6, 7]?
The Z-AUC was 2.17.

What about the Z-AUC ([6]; measured here: PEO4 Z-AUC) of the same molecule?
Its Z-AUC is 2.67.

Which results are given for `N=C1S/C(=C\c2ccc(-c3ccc4c(c3)C(=O)NC4=O)o2)C(=O)N1c1ccc(Br)cc1`?
Potency [1]: inactive; Potency [2]: inactive; Potency [3]: inactive; Potency [4]: inactive; Z-AUC [6]: 0.761 (inactive); Z-AUC [6, 7]: 0.782; Z-AUC ([6]; measured here: PEO4 Z-AUC): 0.462

Which results are given for `CN(C)CCNC(=O)NC[C@H]1CC[C@@H]2[C@H](O1)c1cc(C(F)(F)F)ccc1N[C@H]2c1ccccc1`?
Potency [1]: inactive; Potency [2]: 0.263 µM (active); Potency [3]: 0.417 µM (active); Potency [4]: inactive; Potency [5]: inactive; Z-AUC [6]: -0.264 (inactive); Z-AUC [6, 7]: -0.891; Z-AUC ([6]; measured here: PEO4 Z-AUC): -1.1
